PubChem BioAssay
Activity calls are given as the source filed them.

Key:
[1] = tested on: PRMT1 (protein arginine N-methyltransferase 1); experiment: small molecules binding arginine methyltransferase PRMT1 – biochemical, small-molecule microarray, 635 nm fluorescence, primary screen (AID 1088); settings: higher = more signal;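 note: binding of Prmt1 protein to compounds spotted on small-molecule microarray slides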
[2] = growth effects on S. cerevisiae YJM789 – YJM789 clinical isolate, OD600, 24 h, basal, primary screen (AID 1089); settings: higher = more signal, called active from +8 up or from −8 down;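 note: growth of clinical yeast isolate S. cerevisiae YJM 789 seeded 1000 cells per well; test concentration not given here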
[3] = S. pombe growth modifiers, basal conditions – strain 972, OD600, 24 h, no modulator, primary screen (AID 1090);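 note: basal condition with compound alone and no growth modifier present; test concentration not given here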; settings: S. pombe 972 growth, higher = more signal, called active from +8 up or from −8 down
[4] = budding yeast growth modifiers under rapamycin – strain BY4716, OD600, 96 h, primary screen (AID 1091); note: test concentration not given here; settings: S. cerevisiae BY4716 + rapamycin, higher = more signal, called active from +8 up or from −8 down
[5] = molecular target: Torsin-1A-interacting protein 2 (Homo sapiens) (UniProt Q8NFQ8); experiment: small molecules binding lysate-expressed LULL1 – cell lysate, human LULL1 lysate, 635/667 nm fluorescence, primary screen (AID 1092); settings: small-molecule microarray, hLULL1 lysate binding, 635 nm fluorescence; higher = more signal;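 note: probe is lysate of COS7 cells overexpressing human LULL1; score merges per-feature 667 nm fluorescence with signal-to-noise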
Torsin-1A-interacting protein 2 (Homo sapiens), sequence (Q8NFQ8 whole entry, looked up): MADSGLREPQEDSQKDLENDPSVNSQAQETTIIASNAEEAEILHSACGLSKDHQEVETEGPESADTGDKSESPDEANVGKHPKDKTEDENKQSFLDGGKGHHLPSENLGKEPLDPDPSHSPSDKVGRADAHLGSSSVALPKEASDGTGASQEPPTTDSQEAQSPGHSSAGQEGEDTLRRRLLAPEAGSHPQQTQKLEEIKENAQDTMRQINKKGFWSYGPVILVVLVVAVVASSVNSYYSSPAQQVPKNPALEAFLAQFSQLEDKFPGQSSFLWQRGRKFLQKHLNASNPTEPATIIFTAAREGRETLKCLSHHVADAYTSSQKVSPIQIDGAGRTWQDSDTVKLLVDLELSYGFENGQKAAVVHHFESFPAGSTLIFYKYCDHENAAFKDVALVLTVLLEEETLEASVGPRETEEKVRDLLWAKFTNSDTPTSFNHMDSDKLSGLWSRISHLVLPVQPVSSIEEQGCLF

[6] = optical density change of DRC41 E. coli – strain DRC41, OD650, 24 h, E. coli filamentation project, primary screen (AID 1093);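 note: MC1000 strain lacking acrAB efflux and sulA so SOS filamentation is blocked; test concentration not given here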; settings: E. coli DRC41 growth, higher = more signal, called active from +8 up or from −8 down
[7] = probe aLefty2 binding to arrayed compounds – biochemical, biotinylated probe, 635/667 nm fluorescence, primary screen (AID 1094); settings: small-molecule microarray, higher = more signal;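 note: score merges spot fluorescence near 667 nm with spot signal-to-noise ratio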
[8] = tested on: Noggin (protein binding on small-molecule microarray); experiment: small molecules binding Noggin protein – biochemical, 635/667 nm fluorescence, primary screen (AID 1095); settings: 635 nm fluorescence, higher = more signal;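 note: score merges 667 nm feature fluorescence with signal to noise over triplicate slides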
[9] = molecular target: Neurogenic locus notch homolog protein 3 (Homo sapiens) (UniProt Q9UM47); experiment: small molecules binding NOTCH3 protein – biochemical, 635/667 nm fluorescence, primary screen (AID 1096); settings: small-molecule microarray, 635 nm fluorescence, higher = more signal
Neurogenic locus notch homolog protein 3 (Homo sapiens), sequence (Q9UM47 whole entry, looked up): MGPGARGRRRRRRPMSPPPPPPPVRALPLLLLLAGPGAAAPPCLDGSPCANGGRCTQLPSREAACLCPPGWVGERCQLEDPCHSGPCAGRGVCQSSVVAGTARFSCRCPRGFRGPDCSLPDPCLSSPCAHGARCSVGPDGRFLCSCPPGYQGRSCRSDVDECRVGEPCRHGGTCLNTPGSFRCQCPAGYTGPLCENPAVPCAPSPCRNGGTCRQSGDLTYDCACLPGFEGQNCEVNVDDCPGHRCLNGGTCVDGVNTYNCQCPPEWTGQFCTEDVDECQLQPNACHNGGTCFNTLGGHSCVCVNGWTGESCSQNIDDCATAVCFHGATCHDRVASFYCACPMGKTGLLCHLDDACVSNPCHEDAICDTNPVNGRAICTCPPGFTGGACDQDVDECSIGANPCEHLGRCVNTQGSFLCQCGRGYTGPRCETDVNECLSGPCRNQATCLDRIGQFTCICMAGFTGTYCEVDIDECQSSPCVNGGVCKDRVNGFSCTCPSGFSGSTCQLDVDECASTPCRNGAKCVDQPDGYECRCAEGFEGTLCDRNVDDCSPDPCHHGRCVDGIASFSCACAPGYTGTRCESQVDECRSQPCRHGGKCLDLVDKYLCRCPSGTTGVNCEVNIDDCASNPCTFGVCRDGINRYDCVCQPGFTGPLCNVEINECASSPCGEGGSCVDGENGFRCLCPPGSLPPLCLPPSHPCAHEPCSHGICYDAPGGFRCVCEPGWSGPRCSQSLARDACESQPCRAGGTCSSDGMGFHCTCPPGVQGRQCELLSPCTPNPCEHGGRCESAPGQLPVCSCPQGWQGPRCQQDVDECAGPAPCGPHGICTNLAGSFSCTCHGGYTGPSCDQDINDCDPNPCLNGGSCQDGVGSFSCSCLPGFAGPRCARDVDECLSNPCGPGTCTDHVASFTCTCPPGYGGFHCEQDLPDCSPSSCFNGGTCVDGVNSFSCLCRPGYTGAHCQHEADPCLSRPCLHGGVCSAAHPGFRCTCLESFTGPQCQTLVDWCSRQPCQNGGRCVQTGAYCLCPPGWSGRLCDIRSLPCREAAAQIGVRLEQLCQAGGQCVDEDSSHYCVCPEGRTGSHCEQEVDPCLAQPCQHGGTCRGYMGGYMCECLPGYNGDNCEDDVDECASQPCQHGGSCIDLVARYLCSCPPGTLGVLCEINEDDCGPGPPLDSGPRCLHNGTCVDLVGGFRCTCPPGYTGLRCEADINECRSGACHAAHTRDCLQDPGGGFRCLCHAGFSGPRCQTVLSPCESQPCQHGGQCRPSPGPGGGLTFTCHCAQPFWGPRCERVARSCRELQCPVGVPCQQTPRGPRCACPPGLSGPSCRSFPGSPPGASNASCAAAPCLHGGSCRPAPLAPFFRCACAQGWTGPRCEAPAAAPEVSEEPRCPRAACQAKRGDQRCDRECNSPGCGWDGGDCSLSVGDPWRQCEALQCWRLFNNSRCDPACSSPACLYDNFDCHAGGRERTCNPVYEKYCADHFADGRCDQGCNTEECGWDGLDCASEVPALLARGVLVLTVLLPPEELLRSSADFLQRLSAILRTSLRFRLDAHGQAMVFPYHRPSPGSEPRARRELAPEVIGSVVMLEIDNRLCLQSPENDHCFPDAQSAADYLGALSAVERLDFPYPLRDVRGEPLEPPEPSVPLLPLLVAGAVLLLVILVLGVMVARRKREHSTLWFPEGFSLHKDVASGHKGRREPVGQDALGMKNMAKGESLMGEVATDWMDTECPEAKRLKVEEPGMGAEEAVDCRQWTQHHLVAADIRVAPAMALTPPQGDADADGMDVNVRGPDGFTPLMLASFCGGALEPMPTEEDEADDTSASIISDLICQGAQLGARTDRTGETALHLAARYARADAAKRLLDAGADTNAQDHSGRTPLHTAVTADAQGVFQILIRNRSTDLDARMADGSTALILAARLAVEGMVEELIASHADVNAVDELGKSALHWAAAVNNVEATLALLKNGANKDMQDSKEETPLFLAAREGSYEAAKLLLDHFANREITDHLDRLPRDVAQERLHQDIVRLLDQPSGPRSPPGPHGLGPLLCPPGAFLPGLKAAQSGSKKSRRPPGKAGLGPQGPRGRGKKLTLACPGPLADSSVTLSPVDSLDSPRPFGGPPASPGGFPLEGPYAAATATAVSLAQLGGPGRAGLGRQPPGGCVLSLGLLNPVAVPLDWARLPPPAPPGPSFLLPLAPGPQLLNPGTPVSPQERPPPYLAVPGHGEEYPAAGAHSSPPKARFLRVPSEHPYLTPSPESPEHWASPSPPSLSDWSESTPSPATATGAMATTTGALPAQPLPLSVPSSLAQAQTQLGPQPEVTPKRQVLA

[10] = probe aEGFR binding to arrayed compounds – biochemical, biotinylated probe, 635/667 nm fluorescence, primary screen (AID 1097); settings: small-molecule microarray, higher = more signal;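 note: probe is a biotinylated anti-EGFR antibody binding compounds printed on slides; score combines fluorescence near 667 nm and signal to noise of each spot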

Row | SMILES | composite z-score [1] | z-score [2] | z-score [3] | z-score [4] | composite z-score [5] | z-score [6] | composite z-score [7] | composite z-score [8] | composite z-score [9] | composite z-score [10]
1 | C=CC[C@@H]1C=C[C@H](ON=C2[C@H]3CCn4c(=O)n(-c5ccccc5)c(=O)n4[C@H]3[C@H](O)[C@@H]3O[C@H]23)[C@@H](CO)O1 | -0.41 | 0.552 (inactive) | 0.383 (inactive) | 1.04 (inactive) | -0.114 | 0.607 (inactive) | -0.257 | 0.308 | -0.0701 | 0.0434
2 | CC(C)CON=C1C[C@@H](O)[C@@H](O)[C@@H]2[C@@H]3C(=O)N(C(C)(C)C)C(=O)[C@@H]3CC[C@H]12 | 0.829 | -0.318 (inactive) | 0.674 (inactive) | 0.0851 (inactive) | 1.96 | 0.573 (inactive) | 0.0577 | -0.316 | -0.562 | -0.0966
3 | COc1ccc(O[C@H]2C=C[C@@H](c3ccccc3)O[C@@H]2CON=C2[C@H]3CCn4c(=O)n(-c5ccccc5)c(=O)n4[C@H]3[C@H](O)[C@@H]3O[C@H]23)cc1 | 1.3 | -0.417 (inactive) | 0.444 (inactive) | 0.661 (inactive) | 0.86 | -0.745 (inactive) | -0.206 | 0.437 | 0.863 | 0.0009
4 | COc1cccc([C@@H]2Oc3ccc(OC)cc3C(=O)[C@H]2O)c1 | 0.597 | -2.23 (inactive) | -4.98 (inactive) | -2.1 (inactive) | 0.704 | 0.349 (inactive) | -0.173 | 0.052 | 0.415 | -0.0697
5 | COC(=O)[C@H](C)NC(=O)CCC1CC(OC(=O)NCc2ccc3c(c2)OCO3)CC2(CCCC(COC(=O)NCC(c3ccccc3)c3ccccc3)O2)O1 (stereo not given in full) | 1.55 | -0.256 (inactive) | -0.58 (inactive) | -0.122 (inactive) | 2.65 | -0.502 (inactive) | -0.118 | 1.5 | 1.06 | 0.0004
6 | COC(=O)CC=C[C@@H](C)[C@@H](C=NO[C@H](C)c1cn([C@H](CO)Cc2ccccc2)nn1)OC | 1.14 | -0.14 (inactive) | -0.617 (inactive) | -0.0624 (inactive) | 0.169 | 0.0673 (inactive) | -0.12 | 1.37 | 0.614 | 0.0556
7 | O=C1OCCC=C1C(O)CCc1ccccc1 (stereo not given) | -1.06 | -0.857 (inactive) | -0.113 (inactive) | -0.665 (inactive) | -0.119 | 0.353 (inactive) | -0.0324 | 0.433 | 0.67 | 0.0009
8 | COc1ccc(O[C@H]2C=C[C@@H](c3ccccc3)O[C@@H]2CON=C(C)CCN2CCc3nc(-c4ccccc4)c(-c4ccccc4)cc3C2)cc1 | 0.307 | 0.549 (inactive) | -0.513 (inactive) | -2.92 (inactive) | 0.607 | 0.669 (inactive) | -0.148 | 0.111 | -0.183 | -0.133
9 | C=CC[C@@H]1C=C[C@H](ON=C(C)CCC(=O)OC[C@H]2O[C@H](C#Cc3ccccc3)C=C[C@@H]2Oc2ccc(C)cc2)[C@@H](CO)O1 | 1.54 | 1.28 (inactive) | 0.275 (inactive) | 1.06 (inactive) | 2.2 | 0.943 (inactive) | -0.116 | 0.615 | 1.12 | 0.109
10 | CO[C@@H]1COC(=O)CC=C[C@@H](C)[C@H](OC)COC(=O)[C@@H](C)COC(=O)CC=C[C@H]1C | 0.263 | 0.659 (inactive) | -0.155 (inactive) | 1.2 (inactive) | -0.915 | 0.421 (inactive) | -0.317 | 0.496 | -0.81 | -0.616
11 | C#CCCCON=C1C[C@@H](O)[C@@H](O)[C@@H]2[C@@H]3C(=O)N(C(C)(C)C)C(=O)[C@@H]3CC[C@@H]12 | -0.227 | 0.266 (inactive) | 0.0546 (inactive) | 0.934 (inactive) | 0.148 | -0.131 (inactive) | 0.502 | -1.11 | -1.07 | -0.106
12 | CC=CC1=C(CO)C(=O)[C@@H]2O[C@@H]2C1=O | 0.114 | -0.767 (inactive) | -0.738 (inactive) | -0.624 (inactive) | -1.02 | 0.199 (inactive) | -0.199 | 1.58 | 0.406 | 0.0083
13 | O=C1[C@H]2[C@H]3[C@H](O)[C@H](O)CC(=NOCc4ccccc4)[C@H]3CC[C@H]2C(=O)N1Cc1ccc2c(c1)OCO2 | 0.437 | -0.627 (inactive) | -0.674 (inactive) | -1.53 (inactive) | 1.1 | 1.26 (inactive) | -0.0766 | 0.273 | 0.546 | 0.0102
14 | CCCCc1nc2c(c3c1C[C@H](C)OC3)CN(CCOc1ccccc1)CC2 | 1.44 | -2.26 (inactive) | -4.02 (inactive) | 0.574 (inactive) | 1.62 | 0.976 (inactive) | -0.005 | 0.339 | 0.732 | 0.219
15 | CCOC(=O)[C@H](Cc1ccccc1)NC(=O)CCC1CC(OC(=O)NCc2ccc3c(c2)OCO3)CC2(CCCC(COC(=O)NCCC(C)C)O2)O1 (stereo not given in full) | 1.54 | 0.648 (inactive) | -0.29 (inactive) | -0.2 (inactive) | 1.95 | -0.167 (inactive) | 0.0224 | 0.614 | 0.671 | -0.068
16 | CON=C(C)CCC(=O)OC[C@H]1O[C@H](c2ccccc2)C=C[C@@H]1Oc1ccc(OC)cc1 | 0.0846 | 1.34 (inactive) | -0.241 (inactive) | 1.4 (inactive) | -0.225 | 0.403 (inactive) | -0.176 | 0.411 | -0.0061 | -0.0783
17 | O=C1C[C@@H](O)[C@@H](O)[C@@H]2[C@@H]3C(=O)N(C[C@@H]4CCCO4)C(=O)[C@@H]3CC[C@H]12 | 0.578 | 0.788 (inactive) | -0.563 (inactive) | 0.672 (inactive) | 0.493 | 0.701 (inactive) | -0.108 | 0.394 | 0.652 | -0.0118
18 | CC(C)CON=C1C[C@@H](O)[C@@H](O)[C@@H]2[C@@H]3C(=O)N(C4CCCCC4)C(=O)[C@@H]3CC[C@@H]12 | -0.0785 | 0.4 (inactive) | -0.513 (inactive) | 0.423 (inactive) | 1.64 | -0.233 (inactive) | -0.302 | 0.0295 | -0.519 | -0.154
19 | COC(=O)[C@H]1O[C@@H](c2c(OC)c(OC)c(C)c(OC)c2OC)[C@H](C)[C@@H](O)[C@H]1C | 1.03 | 0.234 (inactive) | 0.346 (inactive) | -0.438 (inactive) | 0.964 | 0.196 (inactive) | -0.0131 | 0.585 | 1.1 | 0.0821
20 | COc1cccc([C@H]2Oc3ccc(OC)cc3C(=NO[C@@H]3O[C@H](COC(C)=O)[C@@H](OC(C)=O)[C@H](OC(C)=O)[C@H]3OC(C)=O)[C@@H]2O)c1 | 0.102 | -1.07 (inactive) | 1.14 (inactive) | -0.239 (inactive) | -0.0867 | 0.373 (inactive) | -0.119 | 0.35 | 0.615 | 0.0009
21 | CCOC(=O)[C@H](CC(C)C)NC(=O)CCC1CC(OC(=O)NCc2cccc3ccccc23)CC2(CCCC(COC(=O)NCCc3ccc(Cl)cc3)O2)O1 (stereo not given in full) | 0.333 | -1.16 (inactive) | -0.858 (inactive) | -0.164 (inactive) | 1.04 | -0.0339 (inactive) | -0.188 | 0.434 | 0.741 | -0.0334
22 | COC(=O)[C@H](C)NC(=O)CCC1CC(OC(=O)NCc2ccc3c(c2)OCO3)CC2(CCCC(COC(=O)NCc3cccc(C(F)(F)F)c3)O2)O1 (stereo not given in full) | 1.42 | -1.04 (inactive) | 0.0536 (inactive) | 0.253 (inactive) | 1.65 | -0.15 (inactive) | -0.0096 | 0.186 | 0.524 | -0.0644
23 | COC(=O)CC=C[C@@H](C)[C@@H](C=NOC[C@H]1O[C@H](c2ccccc2)C=C[C@@H]1Oc1ccc(OC)cc1)OC | -0.356 | -0.337 (inactive) | 0.427 (inactive) | 0.439 (inactive) | -0.072 | -0.19 (inactive) | -0.258 | 0.0133 | -1.13 | -0.253
24 | CC(CCN1CCCCc2nc(C)c(C)cc21)=NO[C@H](C)c1cn([C@H](CO)Cc2ccccc2)nn1 | 1.1 | -0.585 (inactive) | 0.446 (inactive) | -0.382 (inactive) | 0.592 | -0.425 (inactive) | 0.0345 | 0.196 | 0.108 | -0.026
25 | C#CCCCON=C1C[C@@H](O)[C@@H](O)[C@@H]2[C@@H]3C(=O)N(c4cccc(Oc5ccccc5)c4)C(=O)[C@@H]3CC[C@H]12 | -0.684 | 0.74 (inactive) | 0.202 (inactive) | -0.284 (inactive) | -0.204 | 0.676 (inactive) | -0.172 | -0.738 | -0.581 | -0.213
26 | C[C@@H](c1ccccc1)N1C(=O)[C@H]2[C@H]3[C@H](O)[C@H](O)CC(=NOCc4ccccc4)[C@H]3CC[C@H]2C1=O | 1.3 | 0.435 (inactive) | 0.107 (inactive) | 0.0942 (inactive) | 2.38 | -0.0659 (inactive) | -0.0942 | 0.374 | 0.354 | -0.0424
27 | CC(C)=CCCC(C)=CCON=C1C[C@@H](O)[C@@H](O)[C@@H]2[C@@H]3C(=O)N(C(C)(C)C)C(=O)[C@@H]3CC[C@@H]12 | -0.305 | 0.286 (inactive) | 0.451 (inactive) | 0.361 (inactive) | 0.197 | -0.636 (inactive) | -0.0615 | 0.386 | 0.605 | -0.0594
